In ChEMBL document CHEMBL3988442, “University of Dundee, Small-Polar-MMV Screening Library” (2021):
Hit rate of the full screen: of about 48,000 compounds, about 13,000 (27%) showed an effect of 50% or more. The list shows a part of the results.

test system: Wolbachia pipientis; experiment: Anti-Wolbachia Cell-Based Screen; assay type: functional; design: scale not given: in the data most compounds retested in dose-response had high values; settings: 5 µM

SMILES | Percent Effect
O=C(Cc1cccs1)N1CCC2(CC1)COCCN2CC1CC1.O=C(O)C(F)(F)F | -7.1%
Cc1cc(CN(C)Cc2csc(-c3cccs3)n2)n[nH]1 | -0.07399%
Cc1nccc(N2CCC(Cc3cccc(C(=O)O)c3)CC2)n1 | 4.494%
COCCNC(=O)C1CN(Cc2cccnc2)Cc2ccnn2C1.O=C(O)C(F)(F)F.O=C(O)C(F)(F)F.O=C(O)C(F)(F)F (configuration not stated) | 1.319%
Fc1ccc2c(c1)C1(CCNCC1)CC2OCC1CC1 (configuration not stated) | -8.217%
Cc1nc(CN2CCC2(CCCc2ccccn2)C(=O)N(C)C)co1 (configuration not stated) | 74.52%
COc1ccc(-n2cccn2)c(CN2CCOCC(CN(C)C)C2)c1 (configuration not stated) | -24.66%
COc1ccccc1N1CCC(CNS(=O)(=O)c2c(C)nn(C)c2C)C1 (configuration not stated) | -2.863%
Cn1ncc2c(=O)[nH]c(CN3CCCc4cc(F)cc(F)c43)nc21 | -18.5%
OCC1(O)CCCN(Cc2ccc(-c3cc[nH]n3)s2)CC1 (configuration not stated) | 3.83%
O=C(NCCc1nncn1C1CC1)C1SCCc2sccc21 (configuration not stated) | -5.898%
Cc1cnn(CC2CN(Cc3nc(-c4ccoc4)no3)CCO2)c1 (configuration not stated) | -0.2172%
Cc1nc2ccccc2nc1CN1CCCCC1Cn1cccn1 (configuration not stated) | -6.205%
O=C1CN(C(=O)C2CCCCC2)CC(O)CN1Cc1ccc(Cl)cc1 (configuration not stated) | 110.4%
COc1ccc(CNCCc2cc(F)cc3c2OCOC3)cc1O | 19%
CCc1nc2n(n1)CC(NCc1nc3ccccc3nc1C)CC2 (configuration not stated) | -12.92%
Cn1ncc2ccc(C3CCCN(Cc4ccsc4)C3)nc21 (configuration not stated) | 178.8%
Nc1nccnc1C(=O)N1CCN(CCOc2ccccc2)CC1 | -15.87%
Cc1ccc(CN(c2cc(C)nc3nc(C(F)(F)F)nn23)C2CC2)cc1 | 24.27%
CCNC(=O)C1CCCN(Cn2nc(C(C)(C)C)ccc2=O)C1 (configuration not stated) | 2.332%
O=C(N[C@@H]1CCNC[C@H]1O)c1ccc(F)c(Cl)c1 | -18.82%
Cc1nc[nH]c1C(=O)N1CCCC2(CN(C)C(=O)O2)C1 (configuration not stated) | -29.59%
COc1cccc2c1OCC(C(=O)NC1CCN(S(C)(=O)=O)CC1)C2 (configuration not stated) | 11.83%
O=C(NC1CCCNC1=O)c1ccc2nc(-c3ccc(F)cc3)cn2c1 (configuration not stated) | -16.52%
Cc1cc(NC(=O)Cn2cnc(-c3cccs3)cc2=O)no1 | 10.41%

SMILES | Percent Effect
CC(C)CCNC(=O)C(c1cccc(F)c1)N(C)C (configuration not stated) | -2.485%
CCC(=O)N1CCc2[nH]cnc2C12CCN(C1CCOCC1)CC2 | -8.971%
CC1CN(C)CCN1C(=O)c1ccn(-c2ccc(F)cc2)n1 (configuration not stated) | 101.7%
Cc1nc(C(C)C)sc1CNC(=O)CCCN1CCCCC1 | -2.668%
c1cncc(-c2ccnn2CN2CCOCC2)c1 | -10.55%
O=C(c1ncc[nH]1)N1CCC(n2cc(-c3ccccn3)nn2)CC1 | -4.702%
CCOCC(=O)NCC1(NC(C)c2ccccc2)CCOCC1 (configuration not stated) | -5.882%
CCN(Cc1ccc(OC)c(F)c1)Cc1nc2c(cnn2C)c(=O)[nH]1 | 142.5%
CC(C)Oc1ccc(CNC(=O)c2cc(C(N)=O)cs2)cc1F | -0.429%
CN(CC1(O)CCN(c2ccnc3ccncc23)CC1)C(=O)CCN | 110.4%
CN1CCN(CC2CC2)C(=O)C12CCN(C(=O)CC(F)(F)F)CC2.O=C(O)C(F)(F)F | 112.7%
CCCS(=O)(=O)N1CCC2(CC(=O)N(c3cnn(C)c3)C2)C1 (configuration not stated) | 9.344%
COCCNC(=O)N1CCC(NC(C)C)CC1 | 8.533%
CN(C)C(CNCc1nc(-c2ccsc2)no1)c1ccsc1 (configuration not stated) | 7.6%
CC(C)OCCCNC(=O)CN(c1ccc(F)c(F)c1)S(C)(=O)=O | 109.3%
CS(=O)(=O)N1CCC2(CC1)CC(NCC1CC1)c1ccccc12.O=C(O)C(F)(F)F (configuration not stated) | 107.6%
COc1ccc(Br)c(C(=O)N2CCC(c3n[nH]c(C4CC4)n3)CC2)c1 | 9.985%
Cc1cc(C(=O)N2C[C@@H](C(=O)O)[C@H](c3ccccc3C)C2)c(C)o1 | -7.74%
CCC(Nc1nnnn1-c1ccccc1)C(=O)Nc1nc(C)cs1 (configuration not stated) | 23.33%
O=C(O)c1c[nH]c2cc(NS(=O)(=O)c3cccc(F)c3F)ccc12 | 98.18%
COc1cccc(CNc2cc(CO)ccc2Cl)c1 | -79.64%
CC(C)(C)OC(=O)N1CCCc2ccc(NCc3ncc[nH]3)cc21 | 1.363%
Cn1cc(C2CC(=O)NC23CCN(C(=O)C2CC=CC2)CC3)cn1 (configuration not stated) | 98.1%
Cc1cccc(OCC(=O)N(C)C2CCN(CC3CCOC3)CC2)c1 (configuration not stated) | -8.689%
CC(=O)N[C@@H](CC(C)C)C(=O)N1CCC(n2cc(CC(C)C)nn2)CC1 | -6.729%

SMILES | Percent Effect
CNc1nc2c(s1)C(=O)CN(C(=O)NCCc1ccccc1)C2 | 90.96%
Cc1ccc(C(C)N(C)CCS(=O)(=O)CCC(N)=O)cc1 (configuration not stated) | 1.361%
CC(C)c1ccc(-n2cc(O)c(C(=O)N3CCC(C(N)=O)CC3)n2)cc1 | -5.795%
Cc1ccc(F)cc1S(=O)(=O)NCc1[nH]ncc1Br | -6.756%
CC1c2cc(F)ccc2CCN1C(=O)c1[nH]c(=O)[nH]c(=O)c1N (configuration not stated) | 103.3%
CN1CCC(Cc2cccc(-c3cc(F)ccc3C(=O)O)n2)CC1 | 135.9%
Cc1nc2c(c(=O)n1C)CCN(Cc1cc3cc[nH]c3cn1)CC2 | -4.621%
O=C(CN1CCc2ccccc21)Nc1ccc(OC(F)F)cc1 | -23.08%
COC(=O)CS(=O)(=O)CCC(=O)N1CCCC1c1ccsc1 (configuration not stated) | 0.3686%
CN1CCc2[nH]nc(C(=O)N3CCC4(CN(C)C(=O)O4)C3)c2C1 (configuration not stated) | 3.232%
COc1ccc2c(c1)CC(C1CCOCC1)N(C(=O)c1ccnn1C)C2 (configuration not stated) | 146.4%
CC(C)COCc1cncc2c1CCN(C(=O)c1cscn1)C2.O=C(O)C(F)(F)F | 82.53%
COCC(NC(=O)c1cc(NC(C)=O)ccc1Cl)c1ccccn1 (configuration not stated) | -0.4749%
O=C(C1CCC1)N1CCn2c(COc3ncccn3)nnc2C1 | -0.8888%
CCN(CC)C(=O)c1cc(-c2cccc(Cl)c2)no1 | -14.84%
COc1cc(N2CCC3(CCN(Cc4csc(C)n4)C3=O)C2)ncn1.O=C(O)C(F)(F)F (configuration not stated) | 173.5%
Cc1cnn(CC2CCCCN2C(=O)Cc2c(C)noc2Cl)c1 (configuration not stated) | 116.9%
CCCc1nn(Cc2csc(C(C)C)n2)c(=O)o1 | -6.237%
CN(C)C(=O)C1(Oc2ccc(Cl)cc2)CCNCC1 | -10.8%
CCn1nc(C)c(C(=O)N2C[C@@H](CN(C)CCOC)[C@@H](CO)C2)c1C | 114%
CCn1cc2c(n1)CN(Cc1cnn(C)c1)CC2COCC1CC1.O=C(O)C(F)(F)F (configuration not stated) | 12.58%
O=C(Nc1ccc(-n2cccn2)c(F)c1)C1CCN(C(=O)C2CC2)CC1 | -6.661%
CN(Cc1cc(Br)cn1C)C(=O)c1cscn1 | 4.085%
Nc1cc(O)nc(CCNC(=O)CC[C@@H]2CCCN3CCCC[C@H]23)n1 | -22.38%
CC(=O)N(CCc1nc(-c2cc(C(N)=O)oc2C)cs1)C(C)C | 1.206%

SMILES | Percent Effect
CC[C@@]1(O)CCN(C(=O)c2ccc(-c3cccc(F)c3)cc2)C[C@H]1O | -0.249%
COCCn1ccnc1C1CCCN(C(=O)c2cccnc2SC)C1 (configuration not stated) | -0.1241%
CCS(=O)(=O)CC(C)N(C)C(=O)COc1ccccc1C#N (configuration not stated) | 95.28%
COc1cc(C(C)=O)ccc1OCC(=O)N(CC(C)C#N)C1CC1 (configuration not stated) | -5.755%
CC(C)N(C)Cc1noc2c1CN(C(=O)c1ccsc1)CC2 | 5.959%
CCOc1cc(=O)n2c(c1C(=O)OCc1cccc(C)c1)CCCC2 | 85.47%
CC(C)S(=O)(=O)CC(=O)N(Cc1ccsc1)c1ccccc1 | -3.342%
COCC(=O)N1C[C@H](N(C)Cc2cncnc2)[C@H]2OCCC[C@H]21 | 102.5%
O=C1NCCCCC1SCc1coc(-c2ccccc2)n1 (configuration not stated) | -18.22%
CC(=O)N1CCOC(CCc2cc(-c3c(C)noc3C)ncn2)C1 (configuration not stated) | 154%
CCN(CC1CCOC1)C(=O)c1cc(OC)c2c(c1)OCCO2 (configuration not stated) | -3.228%
CC(C)OCCS(=O)(=O)NC1CCN(C2CCCC2)C1 (configuration not stated) | -4.658%
Cc1ccc(C(=O)CCC(=O)N2CCC(c3nncn3C)CC2)cc1 | -0.3599%
COCCCN(Cc1ccncc1)C(=O)CSc1ccc(F)cc1 | -0.07203%
COc1cc(N2C[C@H]3OCC[C@H]3[C@H](C(=O)NC3CC3)C2)ncn1 | -4.655%
CCc1nc(C2CCCN2Cc2ccno2)no1 (configuration not stated) | 111.3%
CC1(C)Oc2ccc(NC(=O)c3ccc(=O)[nH]n3)cc2O1 | -5.037%
CCn1nc(C)c(CN2CCCC(c3ccc(C(=O)O)cc3)C2)c1C (configuration not stated) | 3.316%
Cn1c(=O)c2c(n3ncnc13)NC(=O)CC2c1cccc(Br)c1 (configuration not stated) | 114.2%
O=C1CC(NCc2ccncc2)CN1Cc1cccc(F)c1 (configuration not stated) | -21.37%
CCN(CC)c1ncnc2c1CCN(CC1CCOCC1)CC2.O=C(O)C(F)(F)F | -1.394%
O=C(c1ccc(O)nc1)N1CCC(Nc2cccnn2)CC1 | 95.42%
